In PubChem BioAssay (NCATS):
Results filed as inconclusive are left out. Calls of active or inactive are those of the source. The call rests on the fitted dose curve; in most records, active means well fitted inhibition curve with a large enough effect; inconclusive means small, poorly fitted or top-dose-only effect; inactive means flat fitted curve, though single readings scatter.

Columns and labels:
Test in all cases: qHTS profiling for inhibitors of Plasmodium falciparum proliferation (AID 504749); further: nearly all actives have a fitted effect of over 60% in size
Settings in all cases: P. falciparum in erythrocytes, SYBR Green DNA, 72 h; series mostly up to 28.7 µM
[1] = tested on: ATS95
In short: (§1)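 Fluorescence of SYBR Green-bound parasite DNA, read at 485/535 nm, served as the growth measure. Infected erythrocytes were cultured with compound 72 h; artemisinin (0.29 uM) and DMSO wells defined the normalization range.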

[2] = tested on: CP185
In short: as §1

[3] = tested on: CP194
In short: as §1

[4] = tested on: CP201
In short: as §1

[5] = tested on: CP237
In short: as §1

[6] = tested on: CP238
In short: as §1

[7] = tested on: CP262
In short: as §1

[8] = tested on: CP265
In short: as §1

[9] = tested on: CP268
In short: as §1

[10] = tested on: CP286
In short: as §1

[11] = tested on: CP305
In short: as §1

[12] = tested on: CP335
In short: as §1

[13] = tested on: DIV30
In short: as §1

[14] = tested on: Dd2
In short: as §1

[15] = tested on: ECU
In short: as §1

[16] = tested on: GB4
In short: as §1

[17] = tested on: HB3
In short: as §1

[18] = tested on: P94_40
In short: as §1

[19] = tested on: PAD
In short: as §1

[20] = tested on: TAB109
In short: as §1

Measured: Potency

CO[C@H]1[C@@H](O)CC(OC2[C@@H](O)CC(OC3[C@@H](O)C[C@H](OC4CC[C@@]5(C)C(CCC6C5CC(O)[C@]5(C)[C@H](C7=CC(=O)OC7)CCC65O)C4)O[C@@H]3C)O[C@@H]2C)O[C@@H]1C (stereo not given in full)
inactive: all assays above
